From PubChem BioAssay (NCATS)
Inconclusive results are not listed. A number with no mark means an inactive call. The source made the active and inactive calls. The call rests on the fitted dose curve; in most records, active means well fitted cell-killing curve with a large enough effect; inconclusive means small, poorly fitted or top-dose-only effect, or effect the other way; inactive means no such curve, though single readings can be large or run the other way.

experiment: qHTS of pediatric cancer cell lines to identify multiple opportunities for drug repurposing: Confirmatory screen for MG 63 (6-TG R) cells (AID 1347119); settings: MG-63 (6-TG resistant) osteosarcoma viability; series mostly up to 45.9 µM; activity change, negative = cytotoxicity: at the top concentration; further: nearly all actives have a fitted effect of over 55% in size;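 on activity change, negative = cytotoxicity: plate controls were DMSO neutral control for no effect and bortezomib for full effect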
Summary of the method: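 Viability after 48 h compound treatment at 37C, 500-1,000 cells/well, read as ATP luminescence with CellTiter-Glo. Primary screens used 11-point (MIPE, 0.78 nM-46 µM) or 8-point (NPC, 0.59 nM-46 µM) final concentrations; follow-up screens used 11-point dilutions.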
Potency means the concentration at half of the fitted maximal effect.

| SMILES | Potency | activity change, negative = cytotoxicity [%] |
| --- | --- | --- |
| CC[n+]1c(-c2ccccc2)c2cc(N)ccc2c2ccc(N)cc21 | 5.85 µM (active) |  |
| C[C@@H]1O[C@@H](O[C@@H]2C=C3CC[C@@H]4[C@H](CC[C@]5(C)[C@@H](c6ccc(=O)oc6)CC[C@]45O)[C@@]3(C)CC2)[C@H](O)[C@H](O)[C@H]1O | 0.0083 µM (active) |  |
| COc1ccc(C(=O)N2CCCC2=O)cc1 | 29.3 µM (active) |  |
| CCc1ccc(C2CCNCC2)cc1 |  | -0.493 |
| COc1ccc2c(C(=O)c3ccc(Cl)cc3)c(C)n(CC(=O)O)c2c1 |  | 0.712 |
| CCCCCCCCCCCC[N+](C)(C)CCOc1ccccc1 | 20.8 µM (active) |  |
| Cc1ccc([N+](=O)[O-])[c]2c1[O][Hg]2 | 5.22 µM (active) |  |
| CCCCCCCCC(=O)NCc1ccc(O)c(OC)c1 |  | -18 |
| ClC1=C(Cl)C2(Cl)C(CBr)CC1(Cl)C2(Cl)Cl (stereo unspecified) |  | -11.4 |
| CN1[C@@H]2CC[C@H]1CC(OC(=O)c1cc(Cl)cc(Cl)c1)C2 (stereo partly specified) |  | -5.06 |
| COC(=O)C1=CCCN(C)C1 |  | -6.6 |
